aSyn UTR act: Activators via SNCA 5'UTR binding, MLPCN; alpha-synuclein 5'UTR reporter, activators screen; activity score, % (tested at 7.5 µM), hits read low; 7.1% of 300,000 active; AID 1814, 2009; in the data active means activity score below about -60%
Hits are given with their value; – = inactive. A selection follows.

SMILES | aSyn UTR act
O=c1c2sc(-c3ccccc3)cc2nc2n1CCC2 | –
CC1(c2ccncc2)Nc2ccccc2-c2nc3ccccc3n21 (stereo not drawn) | -65.8
COc1ccc(C(=O)CNc2cccc(F)c2)cc1 | -101.2
CC(=O)Nc1nonc1NC(=O)c1ccc(C(C)(C)C)cc1 | -153.0
O=C(Nc1ccc(CN2CCOCC2)cc1)c1ccc(-c2cccc(Cl)c2)o1 | -83.4
COC(=O)c1sccc1NC(=O)c1ccc2c(c1)OCO2 | -91
N#C/C(=C(\O)c1ccco1)c1ccccn1 | -91
Cc1ccc(-c2nc(-c3cccnc3)no2)c(C)c1 | -91.6
COc1cccc(COc2ccc3c(C)c(Cc4ccccc4)c(=O)oc3c2)c1 | -67
COc1cc(OC)c2c(c1)O/C(=C\c1ccccc1)C2=O | -154
C=CCSc1nnc2nc3[nH]c4c(C)cccc4c3nn12 | -74.6
CCOC(=O)c1ccc(NC(=O)c2nn(C)cc2Br)cc1 | -204
CN(C)C(=O)c1ccc(COc2ccccc2Br)o1 | -165.5
COc1ccc(N=Cc2sc(O)c3ccccc23)cc1 | -274.0
Cc1ccc(OCc2cc(C(=O)N(C)CC3CCOCC3)no2)cc1C | -104
CCCOc1ccc(C(=O)Nc2cccnc2)cc1 | -180.5
COc1ccc(C2NN=C(c3ccc(C)cc3)S2)cc1OC (stereo not drawn) | -144.3
CC1(C)CC(=O)c2sc(NC(=O)C(C)(C)C)nc2C1 | -184
c1ccc(-c2cn3nc(-c4ccccc4)sc3n2)cc1 | –
CSc1ccccc1NC(=O)Nc1ccc(Cl)cc1 | -189.8
O=C(N/N=C/c1cccs1)c1cc(-c2ccncc2)nc2ccccc12 | –
COc1ccc(-c2csc(-c3cccnc3)n2)cc1C | -243.4
CCCc1ccc(OCC(=O)Nc2cc(S(=O)(=O)CC)ccc2O)cc1 | -171
O=C(CCC1CCCN(C(=O)c2ccc3c(c2)OCCO3)C1)NCc1ccccc1F (stereo not drawn) | -66.0
COc1ccc(-c2cc(C(=O)Nc3ccc(C(N)=O)cc3)c3ccccc3n2)cc1 | -119.4
SMILES | aSyn UTR act
FC(F)(F)c1cc(Oc2ccccc2Cl)nc(-c2ccccn2)n1 | –
CC(=O)c1cccc(NC(=S)NC(=O)c2cncc(Br)c2)c1 | -109
O=C(NCc1cccnc1)c1cc(-c2ccco2)on1 | -71.5
CC1(C)CCC(=O)N2CC[C@H]3C[C@H](OC(=O)Nc4ccccc4)C[C@@H]1[C@H]32 | -116
O=C(CSc1ccc(C(F)(F)F)cc1[N+](=O)[O-])Nc1ccccc1 | -75
O=C(Nc1ccc(N2CCCCC2)cc1)c1ccc2c(c1)OCCO2 | -87
O=C(NCCc1ccccc1)C(=O)NCC1CCCO1 (stereo not drawn) | -64
O=C(Nc1cc(N2CCCCC2)ncn1)c1ccc(F)cc1 | -86
CC1CC(C)CN(S(=O)(=O)c2ccc(C(=O)Nc3nnc(-c4cccs4)o3)cc2)C1 (stereo not drawn) | –
CC1=CCC(COC(=O)Nc2ccccc2)CC1 (stereo not drawn) | -138.9
Cc1ccccc1Oc1cc(NC(=O)Cn2cnc([N+](=O)[O-])c2)cc([N+](=O)[O-])c1 | -90.8
COc1cccc(C2=NOC(C(=O)N3CCOCC3)C2)c1 (stereo not drawn) | -101.0
CC(=O)c1c(C)[nH]c(C(=O)Nc2ccc(F)cc2F)c1C | -111
CCN1C(=O)/C(=C/C=C2\C=CN(CC)c3ccccc32)SC1=S | -80
COC(=O)C(=Cc1ccc(OCc2ccc([N+](=O)[O-])cc2)c(OC)c1)C(=O)OC | -259
Cc1ccc(NC(=O)N2CCc3ccccc3C2)cc1 | -212
O=c1[nH]c(=O)n([C@H]2C[C@H](O)[C@@H](CO)O2)cc1C(F)(F)F | –
O=[N+]([O-])c1cc(CN2CCN(c3cccc(C(F)(F)F)c3)CC2)c2cccnc2c1O | –
COCC1CCCN(C(=O)c2cc(COc3cncc(Cl)c3)on2)C1 (stereo not drawn) | -136.7
C=CCNC(=O)c1nc2ccccc2s1 | -161.2
CCOc1ccc(NCc2nnc(SCC(=O)Nc3cc(C)on3)n2-c2ccccc2OC)cc1 | -101.0
Cc1cc(C)c2c(=O)n(-c3ccccc3)[nH]c2n1 | -72
O=C(NCCc1c[nH]c2ccccc12)c1cc(Cl)c2c(c1)OCO2 | -110
O=C(N/N=C/c1cc(Br)ccc1O)c1ccccc1Cl | –
O=S(=O)(NCc1cn2ccccc2n1)c1cccs1 | -63.8
SMILES | aSyn UTR act
COC(=O)Cc1ccc(NC(=S)Nc2ccccn2)cc1 | -62.7
CC(C)(C)C1CCC(=O)N(CCSc2ccccc2)CC1 (stereo not drawn) | -145.0
CCOCCOC(=O)c1[nH]c2c(c1C)C(=O)CC(c1cccs1)C2 (stereo not drawn) | –
Cc1nn(-c2ccc(F)cc2)c2sc(C(=O)N3CCCCCC3)cc12 | -84
COc1ccc(-c2coc3cc(O)ccc3c2=O)cc1O | -90
CCCc1cc(C(=O)NNC(=S)Nc2cccc(C)c2)cs1 | -100.6
Nc1ccc2oc(CCc3ccccc3)nc2c1 | -117.6
C/C(=N\NC(=O)c1ccccc1F)c1ccc(C#N)cc1 | -63.5
O=C(/C=C/c1ccc(F)cc1)NC(=S)Nc1ccccc1O | -210
CCN(CC)C(=O)CSc1nnc(-c2ccccc2)o1 | -137
COCCCNc1nnc(Cc2ccc(Cl)cc2)c(=O)[nH]1 | –
CCN(CC)c1ccc(C2Nc3cccc4cccc(c34)N2)cc1 | -171.1
COc1ccc(N/C=C/C(=O)c2cc(OC)c(OC)c(OC)c2)cc1 | –
Cc1cc(N/N=C/c2ccccc2Br)nc2ccccc12 | -196
CC1CCC(NC(=O)CNC(=O)c2cccs2)CC1 (stereo not drawn) | -88.4
CC#CC(=O)N1CCC(C(=O)Nc2ccc(Oc3ccccc3)nc2)CC1 | -175
COC(=O)c1ccc(COc2ccccc2/C=N/NS(=O)(=O)c2ccc(C)cc2)cc1 | -69
Cn1c(=O)n(/N=C/c2ccccc2)c2ccccc21 | -106.7
CCc1ccc(C(=O)N/N=C/c2ccc(Cl)cc2Cl)nc1 | -75
O=C(CCCC(=O)c1ccc(O)cc1)c1ccc(O)cc1 | -71
CC(=O)Nc1cccc(NC(=O)Nc2ccc(C)c(Cl)c2)c1 | -118
CC(C)(C)S(=O)(=O)c1cnc2c(-c3ccsc3)cnn2c1N | -74.4
COc1cccc(N2C(N)=NC(N)=NC2(C)C)c1 | –
C=CCn1c(C)cc(C(=O)COC(=O)[C@@H](NC(=O)c2ccccc2Cl)C(C)C)c1C | -69.7
O=C(Nc1ccc2nc(-c3cccs3)[nH]c2c1)c1cccs1 | -223
SMILES | aSyn UTR act
Clc1cccc(Oc2cnc3ccccc3n2)c1 | -66
Clc1cccc(Cl)c1Cn1nnc(N2CCCC2)n1 | -64
CCOC(=O)c1sc(NC(=O)CNCc2ccccn2)c(C(=O)OCC)c1C | –
COc1cc(/C=N/NS(=O)(=O)c2ccc(C)cc2)ccc1OCc1ccc(C(=O)O)cc1 | –
O=C(NC(=S)Nc1nc2c(s1)CCCC2)c1ccccc1 | -344.8
C(=N\N1CCN(c2ccccn2)CC1)/c1ccccn1 | -115
Cc1cccc(NC(=O)C(=O)NCC2CCCO2)c1 (stereo not drawn) | -91.6
COc1ccc(Nc2cc(C)c3ccc(O)cc3n2)cc1 | -138
Cc1c(CCOC(=O)CC23CC4CC(CC(C)(C4)C2)C3)sc[n+]1CC(=O)c1ccccc1 | -65.4
O=C(Cc1ccccc1)Nc1ccc(CN2CCOCC2)cc1 | -86.7
CCN(CC)c1ccc(/C=C2\SC(=O)N(C(C)C)C2=O)o1 | -103.0
Cc1ccc(/C=C/C(=O)NCc2cccs2)c(C)c1 | -132
Cc1ccc(NC(=O)/C(C#N)=C/c2ccc(C)s2)c(C)c1 | -92
O=C(CSc1nnc(-c2ccccc2)o1)N1CCCC1 | -102.0
O=C(NC(=S)Nc1ccc(N2CCCCC2)cc1)c1ccc2c(c1)OCCO2 | -125

Source: PubChem BioAssay (Broad Institute)
